Measurements published in PubChem BioAssay AID652128 (Broad Institute, 2013).
The other results are listed elsewhere or left out. Inconclusive results are not listed. Calls of active or inactive are those of the source.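 Rule for the calls: active = fitted half-maximal concentration for signal loss at or below twice the highest dose tested, in every separate run (actives reach about 64 µM in these data); inconclusive = runs disagree, or flat partial signal loss, or poor fit; inactive = the rest.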

assay: DNA-binding compounds via dye displacement, dose response, artefact control for RAD52 inhibitor project, biochemical, fluorescence polarization, cherry-pick (AID 652128); settings: Salmon sperm DNA/acridine orange FP displacement

SMILES | outcome | AC50
Nc1ccc(OCC(O)C[n+]2ccc(CCS(=O)(=O)[O-])cc2)cc1 (stereo unspecified) | inactive | –
CCOCCCNC(=S)Nc1ccc2nc(N3CCN(CC)CC3)cc(C)c2c1 | inactive | –
CCN(CC(=O)Nc1ccc(NC(C)=O)cc1)C(=O)C1CC(=O)N(c2ccc3c(c2)OCCO3)C1 (stereo unspecified) | inactive | –
COc1ccc2[nH]c3c(C)c4cc[n+](C)cc4c(C)c3c2c1 | – | 4.3 µM (active)
NCCCNC(=S)NCCCN(Cc1ccc(Cl)cc1)c1ccc(Br)cn1 | inactive | –
CN1CCN(C2Cc3ccc(Cl)cc3Sc3ccc(F)cc32)CC1 (stereo unspecified) | inactive | –
NC(N)=Nc1nc(-c2ccccc2)c2cc(Cl)ccc2n1 | inactive | –
CCN1CCN(CCNC(=O)c2ccc(/C=C3/Sc4ccccc4N(Cc4cccc(C)c4)C3=O)cc2)CC1 | inactive | –
CCN(CC)CCOc1ccc2c(c1)C(=NNC(=O)c1ccccn1)c1cc(OCCN(CC)CC)ccc1-2 | – | 4.27 µM (active)
COc1cccc(CNc2nc(NCc3cccs3)nc3ccsc23)c1 | inactive | –
CN(C)CCNC(=O)c1ccc(-c2cn3c(-c4ccc(Oc5ccccc5)cc4)cnc3cn2)cc1 | inactive | –
C[C@H]1CN([C@@H](C)CO)C(=O)CCCn2nncc2CO[C@@H]1CN(C)C(=O)Nc1ccc(N2CCN(C)CC2)cc1 | inactive | –
Nc1ncc(CN2CCCC(C(=O)Nc3ccc(-c4ccco4)cc3)C2)cn1 (stereo unspecified) | inactive | –
CN1CCC(CN)(N2CCN(c3ccccc3)CC2)CC1 | inactive | –
CN(Cc1ccccc1F)c1cc2c(c3c1ccn3C)C1CCC2O1 (stereo unspecified) | inactive | –
Oc1ccc(N=Cc2sc3ccccc3c2Cl)cc1 | inactive | –
CCN(CC)CCNC(=O)c1ccc(NC(=O)c2cc(-c3ccncc3)nc3ccccc23)cc1 | inactive | –
CN1CCN(c2nc(Nc3ccc(O)cc3)nc3ccccc23)CC1 | inactive | –
CCCCCCCCCCOC(=O)Cn1c(COc2ccc(C)cc2)[n+](C)c2ccccc21 | inactive | –
CC(=O)Nc1cc(-c2ccc(N3CCN(C)CC3)cc2)cn2c(-c3cccc(C(=O)N(C)C)c3)cnc12 | inactive | –
COc1ccc(NC(=O)C2C3CCC(O3)C2C(=O)O)cc1OC (stereo unspecified) | inactive | –
Cn1ccc(=Nc2ccc(NC(=O)c3ccc(N=c4ccn(C)c5ccc([N+](=O)[O-])cc45)cc3)cc2)cc1 | inactive | –
CC(C)C(=O)N1CC(=O)Nc2ccc(F)cc2C1c1ccc(F)cc1 (stereo unspecified) | inactive | –
COc1ccc(CC(N)c2csc(NC(=O)Nc3ccc(C(C)C)cc3)n2)cc1 (stereo unspecified) | inactive | –
Cc1ccc2c(c1)C1CN(C)CCC1N2S(=O)(=O)c1ccc(Oc2ccc([N+](=O)[O-])cc2)cc1 (stereo unspecified) | inactive | –
COc1cccc2sc(N(CCCN(C)C)C(=O)C(c3ccccc3)c3ccccc3)nc12 | inactive | –
